A selection: hits, their analogues and other compounds. The true share with any hit is near 7.9%.
HT1080-NT tox: kills 2HG-producing HT-1080-NT fibrosarcoma cells; HT-1080-NT fibrosarcoma viability, CellTiter-Glo ATP luminescence, 48 h; Potency, µM (doses to about 46.1 µM), for the others: at the highest dose activity, negative = less viability, most hits filed as cytotoxic; 360,000 tested, 1.6% active; AID 686970;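 further: NT is the 2HG producing partner of a matched IDH1 knockdown line; 0% = DMSO-treated cells and -100% = media-only wells without cells; nearly all actives have a fitted effect of over 55% in size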
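A 48-hour cytotoxicity screen used HT-1080-NT cells plated 2 hours before compound delivery. ATP-based CellTiter-Glo luminescence measured viability, normalized to DMSO and no-cell controls.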
KB-V1 MDR tox: KB-V1 MDR subline cytotoxicity. KB-V1 MDR cells viability, CellTiter-Glo, 72 h. 400,000 tested, 3.4% active. Potency, µM (highest dose often 46.1 µM), usual class: cytotoxic. AID 1347076; further: on the % scale 0 is the no-effect control and ±100 the full control effect; nearly all actives have a fitted effect of over 60% in size
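KB-V1, DMEM (no phenol red) + 10% FBS; cpd pin-transferred, titration series; 72 h, 37 degrees C; CellTiter-Glo, luminescence. Data normalized, curve-fit.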
HT1080 IDH1KD tx: kills HT-1080 cells with IDH1 knockdown; HT-1080 IDH1 knockdown viability, ATP luminescence, 48 h; Potency, µM (highest dose often 46.1 µM), for the others: at the top dose activity, negative = toxicity, usual class: cytotoxic; 360,000 tested, 2% active;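 further: 0% = DMSO wells and -100% = cell-free medium wells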
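Assay cells: HT-1080 with IDH1 knockdown, 750 per well, RPMI/5% FBS. Exposure: 48 h at 37 °C following 2 h pre-incubation. Read: CellTiter-Glo luminescence; fitted concentration-response, curve class assigned.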
MCF10A rereplic: DNA re-replication induction in MCF 10a cells; MCF 10A DNA re-replication, Hoechst nuclear intensity, 48 h; Potency, µM (highest dose often 46.1 µM), without a hit: top-dose activity, positive = re-replication, actives largely listed as activators; 350,000 tested, 2.9% active; further: % of control where 0% means no effect; nearly all actives have a fitted effect of over 50% in size
SW480 rereplic: DNA re-replication induction in SW480 cells. SW480 DNA re-replication, Hoechst DNA content imaging, 48 h. Potency, µM (top dose mostly 46.1 µM), for the others: top-dose re-replication activation, most hits filed as activators. 340,000 tested, 1.8% active. AID 624297; further: % of control where 0% means no effect; nearly all actives have a fitted effect of over 55% in size
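Readout is total intensity of Hoechst-stained nuclei, excited at 405 nm and collected at 500-530 nm. Compound treatment lasted 48 hr at 37 C in 5% CO2 before staining.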
KB-3-1 cytotox: KB-3-1 parental cell cytotoxicity; KB-3-1 viability, CellTiter-Glo ATP luminescence, 72 h; Potency, µM (series often up to 46.1 µM), actives largely listed as cytotoxic; 400,000 tested, 1.4% active; further: on the % scale 0 is the no-effect control and ±100 the full control effect; nearly all actives have a fitted effect of over 60% in size
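Multi-concentration cytotoxicity screen in KB-3-1 cells grown in DMEM lacking phenol red with 10% FBS. After 72 h at 37 °C with compound, ATP-dependent luminescence was recorded.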
* = called active by the depositor; i = inactive; u = inconclusive; x = no result shown; ! = a repeat was not active. The call rests on the fitted dose curve; in most records, active means well fitted curve in the direction sought with a large enough effect; inconclusive means small, poorly fitted or top-dose-only effect, or another doubt; inactive means no such curve, though single readings can be large; an effect the other way counts as inactive or inconclusive. Potency means the concentration at half of the fitted maximal effect.

SMILES	HT1080-NT tox	KB-V1 MDR tox	HT1080 IDH1KD tx	MCF10A rereplic	SW480 rereplic	KB-3-1 cytotox
CN(c1ccc(C(=O)NCCCn2ccnc2)cc1)S(C)(=O)=O	-16.6%	i	-3.5%	4.5%	-42.4%	i
CN1CCN(CCCN2c3ccccc3Sc3ccc(Cl)cc32)CC1	14.6µM*!	16.4µM*!	20.6µM*!	11.6µM*	38.1%	u
COc1ccccc1/C=C/CN1CCNC(=O)C1CC(=O)NCCc1cnccn1 (stereo unspecified)	-10.3%	i	-2.9%	1.7%	-35.9%	i
CC(C)Cn1c(SCc2nc3ccccc3c(=O)[nH]2)nc2ccccc2c1=O	4.7%	i	-9.1%	11.2µM*	u	i
c1ccc(N2CCCCC2)c(Nc2nc3ccccc3n3cnnc23)c1	13.3%	i	0.8%	11.6µM*	-75.6%	u
COc1cccc(C2=NOC(C(=O)NCc3ccco3)C2)c1 (stereo unspecified)	u	20.6µM*	u	4.11µM*	u	23.1µM*
O=c1c2nncn2c2cccnc2n1CCNc1ncc(C(F)(F)F)cc1Cl	-16.3%	i	3.0%	-1.5%	u	u
O=S(=O)(Nc1nc2ccccc2nc1Cl)c1cccc(C(F)(F)F)c1	u	i	u	16.4µM*	-2.8%	i
C[C@]12c3[nH]c4ccc(Cl)cc4c3CCN1C(=O)[C@@H](CC(=O)NCCC1=CCCCC1)C[C@@H]2C(=O)N1CCOCC1	-22.5%	i	-20.7%	u	9.3%	i
C/C(=N\Nc1nc2ccccc2[nH]1)c1ccc(Cl)s1	u	20.6µM*	u	u	0.8%	u
Cc1ccc(-n2ncc3c(N4CCN(Cc5ccccc5)CC4)ncnc32)cc1C	x	u	x	x	x	i
CCCCNC(=O)c1cc2c(-c3ccc(Cl)cc3)nn(C)c2s1	9.4%	i	-2.8%	u	2.7%	i
Cc1cccc2sc(NC(=O)c3ccc(Cl)s3)nc12	0.0%	i	-2.5%	16.4µM*	-3.5%	i
Cc1ccc(SCCNC(=O)c2ccc(C)c(S(=O)(=O)Nc3cccc(C)c3)c2)cc1	u	u	u	12.9%	1.3%	i
CCN(CC)c1cc(C)nc2nc(-c3ccc(C)cc3)nn12	x	i	x	x	x	i
CCc1ccc(CC2S/C(=C(\C#N)C(C)=O)NC2=O)cc1 (stereo unspecified)	-29.5%	7.31µM*	u	u	20.2%	u
Fc1ccc(-c2cc(-c3ccccc3)nc(-n3cccn3)n2)cc1	-14.8%	i	-13.7%	18.4µM*	3.0%	i
CCc1nnc(NC(=O)c2nc(S(=O)(=O)Cc3ccc(C)cc3)ncc2Cl)s1	18.4µM*	u	14.6µM*	1.3µM*	93.4%	16.4µM*!
CCC(=O)Nc1ccc(N2CCN(Cc3ccccc3)CC2)cc1	-6.7%	i	-1.1%	8.2µM*	-6.4%	i
COc1c(/C=N/Nc2ccc([N+](=O)[O-])cc2[N+](=O)[O-])c(C)nn1-c1ccccc1	9.8%	i	7.9%	8.6%	-10.6%	i
CCCC(=O)Nc1nc2ccc(OC)cc2s1	2.6%	i	-0.4%	9.3%	-3.3%	i
Fc1ccc(CNc2ncnc3c2c(-c2ccccc2)cn3-c2ccccc2)cc1	x	i	x	x	x	u
Cc1ccc(NC(=O)CN2CCc3ccccc3C2)cc1S(=O)(=O)N1CCOCC1	1.1%	8.2µM*	1.2%	-5.4%	8.3%	i
O=[N+]([O-])c1cccnc1S(=O)(=O)c1ccccc1	11.6µM*	u	18.4µM*	2.91µM*	9.2µM*	u
CCOc1ccc(OCC)c(NC(=O)CSc2nc3c(c(=O)n(C)c(=O)n3C)n2CC)c1	4.4%	u	-9.2%	-10.5%	-5.1%	i
